# Only some compounds are listed: those with a hit (about 2.1% of all), similar ones and a draw of the others.
# PAX8 reporter – PAX8 transcriptional activity inhibition; RMG-I TPO-luciferase reporter, SteadyGlo, 24 h; inhibition, % at 12.6 µM; actives 1.2% (n = 360,000);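 active means mean replicate inhibition at least 60% with every replicate also reaching 60%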;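 further: luciferase light reporting Pax8 driven TPO promoter activity; plate controls were median of neutral control wells for no effect and mitoxantrone controls for full effect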
# KKLEB cytotox – reduces viability of KKLEB cystic fibrosis airway cells; KKLEB CF airway cells viability, ATPlite luminescence, overnight; hits give low values; cells stimulated with P. aeruginosa culture filtrate; activity change (cytotoxicity), % at 5 µM; actives 0.36% (n = 360,000); AID 602141;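 active means corrected activity change at or below -50% at 5 µM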
# HIF-2a inh – HIF-2a inhibition | 786-0 RCC cells HIF-2a reporter, luciferase luminescence, overnight | inhibition, % at 18.8 µM | actives 0.72% (n = 360,000);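 active means inhibition of the luminescence signal of 40% or more relative to plate controls, in a single-dose primary screen at 18.75 µM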
# EWS-Fli inh – inhibitors of EWS/Fli oncoprotein transcriptional activity | AID 651661 | A673 NR0B1-luciferase reporter, viability-normalised | inhibition, % at 12.6 µM | actives 0.67% (n = 350,000);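 active means mean inhibition of at least 50% after viability correction, with every replicate also passing that limit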;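 further: firefly luciferase signal divided by Alamar Blue viability fluorescence both relative to DMSO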
# CF NFkB block – cystic fibrosis NF-kB activation inhibition; KKLEB NF-kB-GFP reporter, PAF-induced, GFP fluorescence overnight; inhibition, % at 5 µM; actives 0.86% (n = 360,000); AID 588850;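 active means at least 50% inhibition at 5 µM, scaled per plate between neutral and stimulator controls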;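 further: PAF is a Pseudomonas aeruginosa culture filtrate used as stimulus; plate controls were PAF-stimulated DMSO wells for no effect and unstimulated DMSO wells for full effect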
# * = called active by the depositor; nt = not tested or not shown; ! = a repeat was not active.
SMILES,PAX8 reporter,KKLEB cytotox,HIF-2a inh,EWS-Fli inh,CF NFkB block
CC(C)NC(=O)Nc1cccc2c1O[C@H](CN(C)Cc1ccc3c(c1)OCO3)[C@@H](C)CN([C@@H](C)CO)C2=O,1.0,nt,nt,nt,nt
CO[C@H]1CC[C@H]2CCN(C)C(=O)[C@H](C)[C@@H](OC)CN(C)C(=O)c3cc(C#N)ccc3OC[C@H]1O2,-9.0,nt,nt,-2.8,nt
COc1ccc(-c2ccc3c(c2)[C@@H]2[C@@H](CCN2S(=O)(=O)c2ccc(OC)cc2)[C@H](CO)N3C)cc1,20.8,nt,nt,-1.2,nt
N#CC(c1ccc(Cl)cc1)c1ccc2c(C(F)(F)F)cc(C(F)(F)F)nc2n1 (stereo unspecified),nt,-74.5*,-32.4,nt,67.2*
N#CC(C#N)=NNc1ccc2cn[nH]c2c1,7.7,-7.7,3.4,-2.0,79.2*
COc1ccccc1/C=C1/SC(=S)N(CCC(=O)Nc2cccnc2)C1=O,12.4,-22.1,-34.5,3.3,-19.5
O=C(CN1C(=O)c2ccccc2S1(=O)=O)Nc1ncc(Cl)cc1Cl,39.1,-7.9,32.1,58.2*,12.2
COc1ccc2c3c(n(C)c2c1)[C@H](CO)N(C(=O)Cc1ccccn1)CC31CCN(CC2CCCCC2)CC1,nt,nt,nt,4.2,nt
CC(=O)Nc1ccc(NC(=O)c2nc(S(=O)(=O)Cc3ccccc3)ncc2Cl)cc1,93.8*,-77.0*,-0.2,nt,96.4*
COc1cccc(O)c1CN1CCC(C(=O)Nc2ccc(Oc3cccnc3)cc2)CC1,20.8,-9.8,21.2,27.3,5.6
Cc1cccc(NC(=O)CSc2cc(C(=O)c3nccn3C)c3ccccc3n2)c1,-8.8,-53.8*,-11.2,-16.3,39.5
O=C(CCCN1C(=O)/C(=C/c2ccccc2OC(F)F)SC1=S)Nc1cccnc1,98.3*,6.9,22.5,-4.2,27.0
COc1cccc(C#Cc2ccc([C@H]3[C@H]4CN(C(=O)c5ccccc5)CC(=O)N4[C@H]3CO)cc2)c1,45.2,nt,nt,-3.2,nt
COc1ccc(-c2ccc3c(c2)[C@H]2[C@H](CCN2C(=O)Cc2ccccc2)[C@H](CO)N3C)cc1,-50.4,nt,nt,10.8,nt
N#CC1=C(N)Oc2cc(N)ccc2C1c1cc(Br)cs1 (stereo unspecified),28.2,-7.4,18.2,58.4*,17.0
O=C(NC1CCC1)[C@@H]1[C@@H](CO)[C@@H]2Cn3c(cccc3=O)[C@H]1N2Cc1cc(F)ccc1F,-18.7,nt,nt,-3.5,nt
O=C(/C=C/c1ccc(O)c(O)c1)c1ccccc1O,-139.4,-9.4,-244.6,35.0,5.0
O=C(CC1CC1)N1CC2(C1)[C@H](c1ccccc1)[C@@H](CO)N2Cc1ccccc1,nt,nt,nt,2.8,nt
COc1ccccc1-c1nnc(NC(=O)CCS(=O)(=O)c2ccc(F)cc2)o1,73.6*,-5.0,6.8,0.3,32.1
C[C@@H]1CN([C@@H](C)CO)C(=O)c2cc(NC(=O)NC3CCCCC3)ccc2O[C@H]1CN(C)C(=O)Nc1ccc(F)cc1,-16.0,nt,nt,5.0,nt
COc1cccc(CNCCSc2nnnn2C)c1,nt,-6.5,18.1,nt,11.1
COc1ccc(NC(=O)N(C)C[C@@H]2Oc3ccc(NC(=O)CCN4CCOCC4)cc3C(=O)N([C@@H](C)CO)C[C@@H]2C)cc1,-24.9,nt,nt,2.0,nt
COc1ccccc1S(=O)(=O)N1CC[C@H]2[C@@H](CO)N(C)c3ccc(-c4ccc(C#N)cc4)cc3[C@H]21,106.6*,nt,nt,9.3,nt
Cc1cc(-n2c(SCC(=O)NCCC3=CCCCC3)nc3n[nH]c(C)c3c2=N)ccc1Cl,87.6*,-8.1,17.2,nt,21.8
N#C/C(=C\c1cccc([N+](=O)[O-])c1)C(=O)NCc1cccnc1,nt,1.6,36.3,nt,6.6
SMILES,PAX8 reporter,KKLEB cytotox,HIF-2a inh,EWS-Fli inh,CF NFkB block
COc1ccc(NC(=O)N(C)C[C@@H]2Oc3c(NC(=O)Nc4ccc(C(F)(F)F)cc4)cccc3C(=O)N([C@@H](C)CO)C[C@@H]2C)cc1,nt,nt,nt,-2.0,nt
Oc1cccc(C(Nc2nccs2)c2ccc3cccnc3c2O)c1 (stereo unspecified),74.6*,-4.9,15.7,14.5,-4.0
C[C@H](CO)N1C[C@H](C)[C@H](CN(C)Cc2ccc(C(=O)O)cc2)Oc2c(NS(=O)(=O)c3ccc(Cl)cc3)cccc2C1=O,nt,nt,nt,-6.2,nt
Oc1ccc2ccccc2c1C=NNc1ccccn1,11.8,-81.0*,-160.4,-24.2,77.2*
O=[N+]([O-])c1ccc(NC(c2ccccc2)c2ccc3cccnc3c2O)cc1 (stereo unspecified),83.4*,-19.1,20.5,12.7,7.6
COc1ccc(-c2cc3c(nn2)-c2ccccc2C3=O)cc1,7.3,-50.1*,13.8,39.8,-27.7
C=CCNC(=O)[C@@H]1[C@H]2C(=O)O[C@H](c3ccccc3)[C@H](c3ccccc3)N2[C@H](c2ccccc2OCCO)[C@@]12C(=O)N(C(=O)OCCOC)c1ccc(C#CC3=CCCCC3)cc12,68.0*,nt,nt,11.2,nt
O=C(C[C@@H]1CC[C@H](NC(=O)CC2CC2)[C@H](CO)O1)NCc1ccccc1,nt,nt,nt,15.0,nt
CC(C)NC(=O)N(C)C[C@H]1Oc2ccc(NS(=O)(=O)c3cccs3)cc2CC(=O)N([C@@H](C)CO)C[C@H]1C,-16.6,nt,nt,-1.3,nt
CCN(CC)c1ccc(N2C(=O)/C(=C/c3cccnc3)SC2=S)cc1,-0.2,-39.0,8.3,nt,56.3*
COc1ccc(NC(=O)N2C[C@H](O)COC[C@@H]3O[C@@H](CC(=O)N4CCN(C)CC4)CC[C@H]32)cc1,-3.5,nt,nt,-15.2,nt
Cc1ccc(-c2csc3ncnc(SCC(=O)O)c23)cc1,-2.2,-7.9,1.7,-3.2,9.5
CCOc1ccc(/C=C2\CCC(C3CCCC3)C2=O)cc1 (stereo unspecified),-59.0,13.0,-312.8,-30.9,-9.9
O=C(c1ccc(F)cc1)N1CC(=O)N2[C@H](C1)[C@H](c1ccc(/C=C/c3ccccc3)cc1)[C@@H]2CO,68.8*,nt,nt,4.2,nt
O=Cc1ccc(N2CCCC2)c([N+](=O)[O-])c1,-6.3,-2.2,-17.3,7.7,-1.9
COCCCNC(=O)C(=O)Nc1ccc2c(c1)N(S(=O)(=O)c1cccs1)CCC2,44.2,-30.6,9.3,62.9*,47.8
O=c1c2cc(C(F)(F)F)ccc2sn1-c1ccccc1,-25.3,-9.9,-241.7,-11.6,50.8*
O=C(CCCN1C(=O)/C(=C\c2cccc(Br)c2)SC1=S)Nc1cccnc1,105.7*,-12.8,61.4*,25.2,32.5
Cc1cnc(NC(=O)CSc2nnc(C)n2N)s1,130.3*,10.3,-0.9,10.8,-12.8
C[C@@H]1CCCCO[C@H](CN(C)C(=O)Nc2cccc3ccccc23)[C@@H](C)CN([C@@H](C)CO)C(=O)c2cc(NC(=O)c3ccncc3)ccc2O1,33.3,nt,nt,-27.3,nt

# From PubChem
